Data: ChEMBL document CHEMBL4888484, “Replenishing the malaria drug discovery pipeline: Screening and hit evaluation of the MMV Hit Generation Library 1 (HGL1) against asexual blood stage Plasmodium falciparum ,using a nano luciferase reporter read-out” (2022)
Where “and” joins values, the source holds several entries; their conditions need not be identical. Identical values can stand only once. Out of some 150,000 compounds screened, about 540 (0.36%) showed an effect of 50% or more. The sample holds strong results, similar compounds and a random draw of the others, so the mix is not that of the screen.

Tested on: Plasmodium falciparum
Experiment: Primary screen in NF54 nanoGlo assay, in single point, at 2uM, 72h; a lower Z score goes with more inhibition
Format: functional, Erythrocyte
Conditions: timepoint 72 hour

Structure (SMILES)	% Inhibition [%]	Z score	% Inhibition (2 µM)
COc1c2c(cc3c1[C@H](C(=O)NC(c1ccccc1)c1ccccc1)[N+](C)(C)CC3)OCO2	2	-0.21	
CCC(C(=O)Nc1ccc2c(c1)CN(CCc1ccc(OC)c(OC)c1)C(=O)C(C)O2)c1ccccc1 (stereo not given)	91	-17.08	
CC(=O)Nc1ccc2nc(N3CCC(C(=O)N4CCC(N5CCCCC5)CC4)CC3)cc(C)c2c1	10	-1.6	
Cc1cc(NC(=O)c2ccc3ccccc3c2)n(-c2nc3c(c(=O)[nH]2)CCC3)n1	2	-0.26	
O=C(Nc1cccc(C(F)(F)F)c1)C1(F)C(F)(F)C(F)(F)C(F)(F)C(F)(F)C1(F)F	2	-0.22	
COc1ccc(CC(=N)Nc2cc3cc(OC)c(OC)cc3c(Cc3ccc(OC)c(OC)c3)n2)cc1OC	85	-9.78	
COc1cccc(C2c3[nH]c4ccccc4c3C[C@H]3C(=O)N(C4CCN(Cc5ccccc5)CC4)CC(=O)N23)c1 (stereo not given in full)	15	-1.95	
Cc1cc(C)cc(OC[C@@H](O)CNC(C)(C)CC(C)(C)C)c1	-3	0.43	
COc1cc(Br)c(NC(=O)N(C)CC(C)C)cc1OC	-13	1.89	
CCOC(=O)c1c(-c2ccccc2)n(C)c2cc(-c3cccnc3)c(O)cc12	9	-1.7	
CN1CCCN(c2nc(C(F)(F)F)nc3cc4c(cc23)OCO4)CC1	-8	1.28	
O=C(CCc1cn(-c2ccccc2)nc1-c1ccc2c(c1)OCO2)NC[C@H]1CCCO1	0	0.04	
O=S(=O)(c1cccs1)N1CC[C@H](n2ccnn2)C1	-9	1.54	
Cc1ccc(NC(=O)Cc2nnc(-c3cnccn3)o2)c(Cl)c1	-12	1.25	
Cc1ccccc1NC(=O)CN1CCN(Cc2ccccc2)S1(=O)=O	-18	1.6	
COc1cccc(-c2nsc(C(=O)NCc3cccs3)c2N)c1	18	-2.8	
Cc1c(C(=O)O)nn(-c2ccc(F)cc2)c1Oc1ccc(NC(=O)CC(C)C)cc1S(=O)(=O)NCC(C)C	-16	1.93	
CCC1CN(C(=O)NCc2cc(OC)no2)CC(C)O1 (stereo not given)	-11	2.2	
CN(C[C@@H]1CCCN2CCCC[C@H]12)C(=O)Cc1c[nH]c2ccccc12	-1	0.06	
Nc1cc(-c2cc(O)cc(CC[C@H]3CCCCN3)c2)ccn1	9	-1.53	
COc1ccccc1-c1nnc2c3ccc(Cl)cc3nc(N3CCN(C(=O)c4ccc(C)cc4)CC3)n12	-13	1.38	

Structure (SMILES)	% Inhibition [%]	Z score	% Inhibition (2 µM)
CCOc1ccc(C2c3[nH]c4ccccc4c3C[C@H]3C(=O)N(C4CCN(Cc5ccccc5)CC4)CC(=O)N23)cc1OC (stereo not given in full)	79	-7.03	
COc1cc(C(=O)Nc2nc(C)nn2C)ccc1Cl	-9	1.22	
Cn1ccc(-c2nnc(NC(=O)C3CCCCC3)o2)n1	-10	1.57	
COc1cc(-c2cc(-c3cccnc3)c3c(ccc4ccccc43)n2)cc(Cl)c1O	18	-2.48	
O=C(Nc1[nH]c(=O)ncc1F)c1cccc2ccccc12	85	-7.83	
Cn1nc(C2CCCC2)cc1NC(=O)c1ccc(OCC(=O)O)cc1	1	-0.23	
CC(NS(=O)(=O)N(C)C(C)C)C1CCCO1 (stereo not given)	-8	1.17	
FC(F)(F)c1ccc(N2CCCN(Cc3nc4ccccc4o3)CC2)nc1	-8	0.8	
COc1cc(C2N[C@H](C(=O)O)Cc3c2[nH]c2ccccc32)ccc1OCc1ccccc1 (stereo not given in full)	-3	0.42	
CC1(C)CCCN1S(=O)(=O)c1onc(C2CC2)c1Cl	-3	0.41	
COc1ccc(-c2n[nH]c3c2[C@@H](c2ccc(OCc4ccccc4F)cc2)CC(=O)O3)cc1	-7	1.23	
O=C(N[C@@H]1c2ccccc2OC[C@@H]1CO)[C@H](O)c1ccccc1	-2	0.41	
CN(Cc1cccc(N(C)C)c1)Cc1csc(-c2ccoc2)n1	-5	0.54	
CNC(=O)[C@@H]1C[C@@H](Nc2ccnc(OC)c2C#N)CN1Cc1ccccn1	2	-0.32	
Oc1cccc(CN[C@H]2CCCc3occc32)c1Cl	78	-12.81	
NC(=O)C1CCN(CCC(=O)N2CCc3cc4ccc3[C@@H]2c2cccc(c2)OCCCNC(=O)c2cc(ccc2O)O4)CC1	92	-17.59	
Cc1cc(=O)[nH]c(-n2nc(C3CC3)cc2NC(=O)c2ccc(C(C)(C)C)cc2)n1	57	-4.8	
Cc1nc2cc(NC(=O)[C@@]3(C)CCCN(C(=O)c4ccccc4)C3)ccc2o1	55	-8.5	
Cc1nonc1CN1CC[C@@]2(CCCN(C3CCCCC3)C2=O)C1	-1	0.17	
O=c1[nH]c2cc(Cl)c(S(=O)(=O)Cl)cc2[nH]1	69	-7.82	
COc1cc(C(c2c(C)n(C)n(-c3ccccc3)c2=O)c2c(C)n(C)n(-c3ccccc3)c2=O)c(Br)c(Br)c1OCc1ccccc1	35	-0.45	

Structure (SMILES)	% Inhibition [%]	Z score	% Inhibition (2 µM)
CC(C)c1nccn1CCC(=O)Nc1ncn(C2CCCCC2)n1	50	1.4	
COc1ccc2[nH]c3c(c2c1)CC(C(=O)O)NC3c1ccc(OC)c(CN2CCN(c3ccccc3F)CC2)c1 (stereo not given)	74	-11.3	
COc1ccc2cc3n(c2c1)C[C@@](C)(C(=O)NC1CCCC1)N(Cc1ccc(F)cc1)C3=O	73	-1.23	
O=C(c1csnn1)N1CCc2[nH]nc(-c3ccccc3F)c2C1	-7	1.02	
CCCc1nc(CN2CCc3ccc(F)cc3C2)no1	-4	0.53	
CC(C)(C)OC(=O)CCc1cccnc1C(=O)O	-18	1.85	
O=C(NCc1n[nH]c(=O)[nH]1)c1ccc(Br)c(F)c1	-6	0.79	
Clc1ccccc1OCCn1nc(C2CC2)nc1C1CC1	2	-0.37	
COC1CCC(CCNCc2ccccc2)CC1 (stereo not given)	-15	2.25	
COc1ccc(CN2CC[C@@H]3C(=O)NCCCCCCN(Cc4ccncc4)[C@@H]3C2)cc1Cn1ccnc1	59	-7.78	
N#Cc1c(CN2CCOCC2)cc(=O)n2c1[nH]c1ccccc12	35	-0.01	
COc1ccc2cc3n(c2c1)C[C@@](C)(C(=O)NC1CCCCCC1)N(CCN1CCCCCC1)C3=O	2	-0.31	
CN1CCC(N2CCC(CN(Cc3ccncc3)Cc3c(F)cccc3Cl)CC2)CC1	98	-9.12	
Cc1nc[nH]c1CN(Cc1c(C)nn(C)c1C)C(C)C	-7	0.99	
CCCCCc1nc([C@H](C)N2CCN(C)CC2)n(-c2cc(C)ccn2)n1	-3	0.42	
CCc1nsc(N2CC(C)N(CC#N)C(C)C2)n1 (stereo not given)	-3	0.45	
Cc1cc(CN(C)C(=O)[C@H]2CC(=O)N(c3ccccc3)C2)no1	-3	0.62	
O=C(N[C@H]1CCc2[nH]c3ccc(Br)cc3c2C1)c1ccc(Cl)c(Cl)c1	-9	1.26	
CC(C)CC[C@@H](CCN1CCCC1)c1ccc(OC(C)C)cc1	2	-0.36	
COc1ccc(Br)c(S(=O)(=O)NCC2(C)CCC2)c1	1	-0.23	
Cc1cc(C)c(C(=O)NCC#C[C@@H]2CCCCO2)c(C)n1	-23	2.49	

Structure (SMILES)	% Inhibition [%]	Z score	% Inhibition (2 µM)
CC1(C)CO[C@@H](CC(=O)N2CCOC3(CCS(=O)(=O)CC3)C2)C1	0	0.06	
O=C(NCc1ccccc1)c1[nH]cnc1C(=O)N1CCCCC1	11	-1.23	
CCN1C[C@H](Nc2ncnc3sc(C)cc23)[C@@H](OC)C1	-9	1.14	
Cc1nc(N(C)C)cc(N2CCN(C(=O)C3CCCC3)CC2)n1	-17	1.88	
CCCCn1c(NC(=O)c2ccccc2)c(S(=O)(=O)c2ccc(C)cc2)c2nc3ccccc3nc21	0	-0.03	
CO[C@H]1COCC[C@@H]1NC(=O)c1ccc(C#CC(C)(C)O)o1	1	-0.19	
CCn1cc(-c2nc(-c3ccccc3C)no2)c(=O)c2cc(F)c(N3CCOCC3)cc21	40	-3.29	
C[C@H]1CCCN(c2nc(-c3ccccn3)nc3ccccc23)C1	96	-9.05	
Cc1nonc1CC(=O)NCCCn1ccnn1	-4	0.49	
O=C(NC[C@H](O)c1cccnc1)c1ncoc1C1CC1	-7	0.94	
COc1ccc2c(O)c(C(=O)NCCN(C)C)cnc2c1	-7	0.96	
Cc1ccc(-c2cc(O)cc(CC[C@H]3CCCCN3)c2)c(C)n1	61	-8.76	
c1nc(NCCC2CCCCC2)c2cnoc2n1	7	-0.88	
COC(=O)CC(C)NC(=O)CC(C)NC(=O)C1CCCC1 (stereo not given)	-9	1.14	
O=C(CN1C(=O)CCC1=O)N1CCN(S(=O)(=O)c2ccc(Br)cc2)CC1	-14	1.24	
COc1ccc([N+]2=C3CCCCN3C[C@]2(O)c2ccc(Cl)cc2)cc1			3% and -11%
O=C(NCCCn1ccnc1)[C@@H]1Cc2c(ccc3ccccc23)O1	4	-0.47	
Cc1cc[n+]2c(-c3ccccc3)cc(-c3ccccc3)nc2c1	60	-11.27	
Cc1nn(C)c(Cl)c1-c1nc2c([nH]1)c(C)nn2C1CCCCC1	1	-0.09	
COCC(O)CN1CCCC(C(C)C)CC1 (stereo not given)	-5	0.7	
